Screens from PubChem BioAssay.
ATXN viability = Viability Counterscreen for Primary qHTS for Inhibitors of ATXN expression | S2 cells (HEK-293 line with an ATXN2-luciferase reporter) viability, CellTiter-Fluor protease fluorescence, 24 h | Potency, µM (top dose mostly 56.7 µM), most hits filed as cytotoxic | actives 0.49% (n = 400,000) | AID 651635, 2014; further: nearly all actives have a fitted effect of over 40% in size
Gal4-VP16 FLuc = VP16 counterscreen qHTS for inhibitors of ROR gamma transcriptional activity. Drosophila S2 Gal4-VP16 UAS-luciferase, luminescence, 20 h. Potency, µM (highest dose often 53.6 µM), for the others: at the highest dose activity, negative = inhibition, hits mostly inhibitors. actives 3.5% (n = 310,000). AID 2546, 2010;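 further: Gal4-VP16 expression switched on by copper sulfate through the metallothionein promoter; on the % scale 0 is the no-effect control and ±100 the full control effect; nearly all actives have a fitted effect of over 50% in size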
ATXN2 expr inh = Primary qHTS for Inhibitors of ATXN expression; HEK-293 ATXN2-luciferase reporter, luminescence, 24 h; actives 0.72% (n = 360,000); Potency, µM (titrated, usually from 57 µM), for inactives: top-dose activity change, negative = inhibition, actives largely listed as inhibitors; further: on the % scale 0 is the no-effect control and ±100 the full control effect; nearly all actives have a fitted effect of over 55% in size
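qHTS (up to 57 uM final) was run with 24 h compound exposure of reporter cells at 37 °C. Each well was multiplexed: SteadyGlo luminescence measured ATXN2-luciferase expression after a fluorogenic Gly-Phe-AFC viability readout (25 uM final).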
HepG2 tox = qHTS for Inhibitors of TGF-b: Cytotox Counterscreen; HepG2 CAGA-GFP viability, ATP luminescence, 18 h; Potency, µM (series often up to 46.1 µM), without a hit: top-dose activity change, negative = cytotoxicity, actives largely listed as cytotoxic; actives 0.76% (n = 410,000); AID 588856, 2011
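CellTiter-Glo luminescence gave cytotoxicity after 18 hours at 37 degrees C. The cells were HepG2 CAGA-GFP in 1% FBS DMEM, stimulated with 500 pg/mL TGF-beta after compound addition. %Activity was normalised to no-cell wells (complete cell-killing) and DMSO (no toxicity), and curves were fitted and classified.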
RORgamma inh = qHTS for inhibitors of ROR gamma transcriptional activity. Nuclear receptor ROR-gamma (Mus musculus), P51450. Drosophila S2 Gal4-RORgamma UAS-luciferase reporter, 20 h. Potency, µM (doses to about 53.6 µM), without a hit: top-dose activity change, negative = inhibition, actives largely listed as inhibitors. actives 5.4% (n = 310,000); further: on the % scale 0 is the no-effect control and ±100 the full control effect; nearly all actives have a fitted effect of over 60% in size
Target sequence (P51450 whole entry, looked up, the tested form may be a part): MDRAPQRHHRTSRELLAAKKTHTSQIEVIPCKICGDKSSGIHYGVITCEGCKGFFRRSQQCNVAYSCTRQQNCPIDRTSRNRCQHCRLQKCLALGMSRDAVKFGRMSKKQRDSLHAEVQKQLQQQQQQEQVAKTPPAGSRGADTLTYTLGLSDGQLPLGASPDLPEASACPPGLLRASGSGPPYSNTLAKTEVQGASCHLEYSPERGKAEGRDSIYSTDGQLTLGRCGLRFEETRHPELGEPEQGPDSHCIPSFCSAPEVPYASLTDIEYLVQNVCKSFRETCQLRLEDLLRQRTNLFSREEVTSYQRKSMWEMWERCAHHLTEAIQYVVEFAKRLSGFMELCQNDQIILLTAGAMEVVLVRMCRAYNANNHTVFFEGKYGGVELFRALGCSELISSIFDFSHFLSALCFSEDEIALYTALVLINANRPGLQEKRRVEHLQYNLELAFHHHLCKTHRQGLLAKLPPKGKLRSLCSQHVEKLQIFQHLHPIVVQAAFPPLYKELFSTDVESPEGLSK
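Compounds are pin-transferred onto Drosophila Schneider cells expressing a copper-inducible Gal4–ROR gamma transactivation domain fusion. After 1 hr, copper sulfate is added to 700 uM final; luciferase is read 20 hr later.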
TGFb SMAD3 inh = qHTS for Inhibitors of TGF-b. HepG2 CAGA-GFP TGF-b/SMAD3 reporter, GFP fluorescence, 18 h; TGF-beta stimulated, 500 pg/mL final. Potency, µM (top dose mostly 46.1 µM), inactives show at the highest dose activity, negative = inhibition, usual class: inhibitors. actives 1.2% (n = 410,000). AID 588855, 2011; further: on the % scale 0 is the no-effect control and ±100 the full control effect; nearly all actives have a fitted effect of over 65% in size
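HEPG2 CAGA-GFP, 1000 cells/well; 2 h settle, 37 C; cpd via pin tool; TGF-b 500 pg/mL final; 18 h, 37 C; GFP imaging ex488/em500-530; %Activity normalised to -TGF-b and +DMSO controls; CRC fit, curve class.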
Starred values were filed as active, the others as inactive; i = inactive; ? = inconclusive; . = no result given. Hits are enriched below; roughly 6.1% of the tested compounds scored in any of these assays. The call rests on the fitted dose curve; in most records, active means well fitted curve in the direction sought with a large enough effect; inconclusive means small, poorly fitted or top-dose-only effect, or another doubt; inactive means no such curve, though single readings can be large; an effect the other way counts as inactive or inconclusive. Potency means the concentration at half of the fitted maximal effect.

SMILES	ATXN viability	Gal4-VP16 FLuc	ATXN2 expr inh	HepG2 tox	RORgamma inh	TGFb SMAD3 inh
CCc1ccc(NC(=O)Cn2c(=O)oc3cc(S(=O)(=O)N4CCCCCC4)ccc32)cc1	.	.	.	-42%	.	.
Cc1nc2c(=O)n(C)c(=O)nc-2n(C)n1	7.1µM*	3.5µM*	3.5µM*	0.63µM*	?	0.63µM*
O=C(Nc1ccc(Br)cc1C(=O)O)c1ccc2c(c1)C(=O)N(Cc1ccccc1)C2=O	i	?	-21%	1%	10µM*	-2%
Cc1sc2c(c1C)C(c1ccc(C(C)(C)C)cc1)=NCC(=O)N2CC(=O)Nc1nccs1	i	?	-10%	-57%	11µM*	?
O=c1[nH]c2ccccc2n1C1CCN(C(CCc2ccccc2)c2nnnn2C2CCCCC2)CC1 (centres undefined)	.	.	14µM*	-7%	.	?
COc1ccc(-c2c(C)c3cc(OC(=O)N4CCOCC4)ccc3oc2=O)cc1	.	.	.	-26%	.	-4%
Clc1ccc(-c2nc3ccc(Cl)cn3c2CN2CCOCC2)cc1	i	?	8%	-11%	?	-24%
Cc1ncc2n1-c1ccc(Cl)cc1C(c1ccccc1F)=NC2O (centres undefined)	.	7%	.	.	-44%	.
O=C(Cn1c(=O)oc2cc(S(=O)(=O)N3CCCCC3)ccc21)NCc1ccc(Cl)cc1	?	.	?	-48%	.	?
CO[C@H]1CCC(O[C@H]2C[C@H]([C@]3(C)CC[C@]4(C[C@H](O)[C@@H](C)[C@@H]([C@@H](C)C=C(C)C(=O)[C@H](C)C[C@H](C)C(=O)O)O4)O3)O[C@]3(O[C@@H]([C@H]4O[C@@](O)(CO)[C@H](C)C[C@H]4C)C[C@H]3C)[C@H]2C)O[C@H]1C (some centres undefined)	.	.	3.1µM*	.	.	.
[O-][Cl+]O	.	-13%	.	.	-11%	.
CCCCCCCCCCCCCCC[C@@H](O)[C@@H](N)COP(=O)(O)O	.	4%	.	.	-1%	.
CN1CC[C@@]2(c3cccc(O)c3)Cc3nc4ccccc4cc3C[C@H]2C1	.	-11%	.	.	-17%	.
CCCCCCC(=O)N/N=C/c1c(O)n(CCCC)c(=S)[nH]c1=O	i	-24%	?	14%	?	29%
O=C(Cn1cc(C(=O)c2ccccc2)c2ccccc21)NCc1ccco1	i	-1%	0%	1%	12%	0%
CCCOCCN(C(=O)CCl)c1c(CC)cccc1CC	.	3%	.	.	-13%	.
CCc1cccc(NC(=O)CN2C(=O)CN=C(c3ccccc3F)c3cc(Cl)ccc32)c1	.	.	.	-55%	.	13µM*
CCCCCn1c(=O)c(C(=O)NCc2ccc(Cl)cc2)c(O)c2ccccc21	i	13µM*	-37%	-44%	10µM*	-16%
CC(C)=CCCN1CCC(NC(=O)C(O)(c2ccccc2)C2CCCC2)CC1 (centres undefined)	.	-7%	.	.	10%	.
C[C@]12CC[C@H](O)C[C@H]1CC[C@@H]1[C@@H]2C[C@@H](O)[C@]2(C)[C@@H](C3=CC(=O)OC3)CC[C@]12O	?	.	?	-56%	.	10µM*
CC1=CC2OC3CC4OC(=O)C=CC=CC(C(C)O)OCC(O)C5(C)OC5C(=O)OCC2(CC1O)C4(C)C31CO1 (centres undefined)	?	.	0.11µM*	-7%	.	0.16µM*
C[C@@H]1CN([C@H](C)CO)C(=O)CCCn2cc(nn2)CO[C@H]1CN(C)C(=O)Oc1cccc2ccccc12	i	.	-2%	10µM*	.	?
CC1COC2(c3ccccc3Cl)c3cc(Cl)ccc3NC(=O)CN12 (centres undefined)	i	.	4%	.	.	.
CCCC1=Nc2cc(C(=O)NCCCN(CC)CC)ccc2Sc2ccccc21	?	.	32µM*	-80%	.	?
